A selection: hits, their analogues and other compounds. The true share with any hit is near 4.1%.
MIN6 prolif: induces beta-cell replication in MIN6 cells. MIN6 cells proliferation, ATPlite luminescence, 48 h; cells starved in 0.2% serum; 100% = growth in 10% serum. proliferation, % at 10 µM. hit rate 0.29% among 330,000. AID 2380;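 active means compounds whose signal lies at least 3.5 SD above the mean of all wells on their plate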;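 further: 0% = DMSO-treated cells in low-serum medium and 100% = 10% serum control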
FAS-TE inh: blocks the thioesterase domain of human fatty acid synthase; recombinant FAS-TE, OMFH fluorogenic substrate, fluorescence endpoint; AID 602261; hit rate 0.67% among 360,000; P49327; inhibition, % at 15 µM;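 active means compounds whose normalised, plate-corrected inhibition of enzyme fluorescence in the single-dose primary screen is 50% or more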;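 further: 0% = DMSO with enzyme and 100% = substrate without enzyme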
NR3A LBD binder: modulates the human NR3A ligand-binding domain. hit rate 2.5% among 340,000. Tm shift relative to glycine control, % at 25 µM. NR3A LBD differential scanning fluorimetry, Tm shift; 0% = protein alone, 100% = glycine-bound protein;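 active means melting temperature shift of at least 10% of the positive control shift, at one fixed dose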
MPTP block: permeability transition pore inhibition; isolated mouse mitochondria, Ca2+ swelling absorbance, 30 min; AID 602449; inhibition, % at 10 µM; hit rate 1.4% among 360,000;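 active means inhibition of 50% or more, scaled per plate between neutral and stimulator controls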;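 further: 0% = DMSO wells given calcium and 100% = 1 mM EGTA wells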
pCIP destab: p/CIP protein destabilization. Q05BA5. F442A p/CIP-EGFP cells, EGFP fluorescence, 16 h. decrease of EGFP signal, % at 10 µM. hit rate 0.01% among 290,000. AID 1984;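 active means EGFP signal decrease of at least 30% at 10 µM or well 3 SD below plate mean, unless failing retest; inactive means the rest, including hits failing retest or dose response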
FAS-TE inh conf: confirmation of human fatty acid synthase thioesterase inhibitors; shares compounds with FAS-TE inh; recombinant FAS-TE, OMFH fluorogenic substrate, fluorescence; inhibition, % at 15 µM; hit rate 45% among 2,300;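 active means compounds inhibiting the enzyme by at least 50% at 15 µM in any one of the replicates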;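 further: 0% = enzyme with DMSO only and 100% = wells lacking enzyme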
Active calls of the source: *; x = no result shown.

SMILES	MIN6 prolif	FAS-TE inh	NR3A LBD binder	MPTP block	pCIP destab	FAS-TE inh conf
COCCNC(=O)c1cc2c(c(-c3cccc(-c4cc5ccccc5o4)c3)n1)[C@H](CCO)N(S(=O)C(C)(C)C)C2 (stereo not given in full)	x	13	x	2	x	x
Cc1onc(-c2c(Cl)cccc2Cl)c1-c1nc2cc(Cl)ccc2c(=O)o1	x	54*	-2	17	13	3
COc1cc(-c2ccc(Nc3ccccc3C(=O)O)c(OC)c2)ccc1Nc1ccccc1C(=O)O	-3	71*	38*	2	-6	73*
CCN(CC)CCNC(=O)c1ccc(Cl)c(S(=O)(=O)Nc2ccccc2OC)c1	-2	-8	-2	0	7	x
CC(OC(=O)c1ccc(Cl)c([N+](=O)[O-])c1)C(=O)N1CCN(Cc2ccccc2)CC1 (stereo not given)	-8	73*	-1	-3	x	54*
COc1cc(OC)c(N2CC(C(=O)NCCC3=CCCCC3)CC2=O)cc1Cl (stereo not given)	0	61*	1	0	x	67*
C=CCn1cc(C(=O)NCc2ccco2)c(=O)c2cc(S(=O)(=O)N3CCCCCC3)ccc21	-6	61*	1	5	-12	70*
CC(C)C[C@H](NC(=O)c1nc[nH]c1C(=O)NC1CCN(C(=O)OC(C)(C)C)CC1)C(=O)OCc1ccccc1	-7	58*	0	0	-36	61*
C[C@H](CO)N1C[C@H](C)[C@@H](CN(C)C(=O)NC2CCCCC2)Oc2c(NC(=O)Nc3ccccc3)cccc2C1=O	-1	66*	-10	-1	x	77*
Cc1nc(N2CCOCC2)nc(Oc2ccccc2)c1[N+](=O)[O-]	-3	52*	-1	3	-23	43
CN1CCN(C2CN(CCc3ccccc3)S(=O)(=O)C2)CC1 (stereo not given)	x	-13	x	-1	x	x
Cc1nc2oc3c(NCc4ccccn4)ncnc3c2c2c1COC(C)(C)C2	5	-7	-1	1	-1	x
CC(C)(C)n1nnnc1C(c1cc2ccccc2o1)N1CCOCC1 (stereo not given)	x	-7	x	1	x	x
COc1cc(OC)c(C2=NOC(C(=O)NCc3ccc4c(c3)OCO4)C2)cc1Cl (stereo not given)	-3	60*	-1	0	-2	24
CC(=O)Nc1cc(-c2ccc(C(=O)NC3CC3)cc2)cn2c(-c3ccc(F)c(Cl)c3)cnc12	x	17	x	2	x	x
COc1ccc(/C=C(\NC(=O)c2ccc([N+](=O)[O-])cc2)C(=O)NCCCn2ccnc2)cc1	2	74*	0	-1	-4	81*
Cc1ccc(/C=N\NC(=O)C2CN(S(=O)(=O)c3ccccc3)CCN2S(=O)(=O)c2ccccc2)cc1 (stereo not given)	0	81*	5	3	-18	19
CCc1ccc(NSc2ccccc2[N+](=O)[O-])cc1	-4	51*	2	6	0	0
Oc1ccc(/C(Cc2ccc3ccccc3n2)=N\Nc2ccccc2)c(O)c1	-6	12	-3	2	1	x
COc1ccc(/C=C/C(=O)Nc2cc(S(=O)(=O)N3CCCCC3)ccc2N2CCCCC2)cc1OC	0	90*	-3	1	-13	8
Cc1ccc(S(=O)(=O)N2C[C@H]3[C@H]4C(=O)N(c5ccccc5)C(=O)[C@H]4CC(=O)[C@H]3[C@@H]2c2cccc3ccccc23)cc1	x	84*	x	-1	x	46*
NS(=O)(=O)c1ccc(CCNC(=O)c2ccc[nH]c2=S)cc1	2	-1	1	0	-5	x
CC(C)C[C@H]1C(=O)N2CCC[C@H]2[C@]2(O)O[C@](NC(=O)[C@@H]3C=C4c5cccc6[nH]c(Br)c(c56)CC4N(C)C3)(C(C)C)C(=O)N12 (stereo not given in full)	-8	76*	-5	-4	-7	24
CCNC(=O)C1CCCN(Cc2ccc3ccccc3c2Br)CC1 (stereo not given)	x	-3	x	1	x	x
Cc1cc(=O)n2cccc(O)c2n1	2	2	-1	-1	-3	x
SMILES	MIN6 prolif	FAS-TE inh	NR3A LBD binder	MPTP block	pCIP destab	FAS-TE inh conf
CC(=O)NC(c1cccc(F)c1)c1nc(-c2cccs2)cs1 (stereo not given)	x	1	x	0	x	x
CC(=O)c1ccc(N(C(=O)CS(=O)CC(=O)Nc2ccc(F)cc2)C(C(=O)NC2CCCCC2)c2cccs2)cc1 (stereo not given)	-5	-5	-2	-1	4	x
COc1ccc(C(=O)N/C(=C/c2cccc3ccccc23)C(=O)NCCc2c[nH]c3ccccc23)cc1OC	4	61*	-19	-1	-5	7
Cc1ccc(S(=O)(=O)Nc2cccc(-c3ccc4nncn4n3)c2)cc1	-2	54*	-4	-2	x	51*
CC(C)(C)C(=O)Nc1ccc(C(=O)N/N=C/c2ccccc2OC(=O)c2ccc(Cl)cc2)cc1	-4	76*	21*	2	-4	12
O=C(CSc1nc2ccccc2c(=O)n1-c1ccc(Cl)cc1)N/N=C/C=C/c1ccccc1[N+](=O)[O-]	0	80*	-1	0	5	17
Cc1ccc(-c2nc(CS(=O)CC(=O)NCCN3CCCCCC3)c(C)o2)cc1 (stereo not given)	-2	-3	3	-2	2	x
O=C(Nc1ccc(Cl)cc1)c1nc[nH]c1C(=O)NCCN(CCNC(=O)c1[nH]cnc1C(=O)Nc1ccc(Cl)cc1)CCNC(=O)c1[nH]cnc1C(=O)Nc1ccc(Cl)cc1	-6	58*	19*	2	x	9
CCOC(=O)c1cc2c(=O)n3ccccc3nc2n(CC2CCCO2)c1=NC(C)=O (stereo not given)	-1	-5	1	-1	0	x
CSc1ccc(CN2CCC(C)(Oc3cccc(Cl)c3)C2)cc1 (stereo not given)	x	10	x	7	x	x
CCOc1ccc(C(=O)COC(=O)c2cc([N+](=O)[O-])ccc2N2CCOCC2)cc1	3	69*	2	-1	x	63*
CN1CCN(C(=O)C[C@@H]2C[C@H]3c4cc(NC(=O)c5cccnc5)ccc4O[C@H]3[C@H](CO)O2)CC1	x	-6	x	0	x	x
Cc1ccc(C)c(SCC(=O)OC/C(O)=C(\C#N)c2nc3ccccc3[nH]2)c1	x	0	-1	-2	0	x
CC(NC(=O)c1cccc(OC2CCN(C3CCN(C)CC3)CC2)c1)c1ccccc1 (stereo not given)	-4	-1	-1	-1	-1	x
O=S(=O)(/N=C(/Sc1ccccc1)c1ccccc1)c1ccccc1	-6	57*	2	15	-2	32
Cc1ccc(OCc2nnc(SCCN3CCOCC3)n2C)cc1	-1	-3	0	0	4	x
Cc1cccc([C@@H]2[C@@H]3C(=O)N(Cc4ccccc4)C(=O)[C@@H]3[C@]3(Cc4ccccc4)C(=O)N(c4ccc(C(F)(F)F)cc4)C(=O)N23)c1	-7	90*	-2	0	x	27

High-throughput results from PubChem BioAssay.
